PNC inhibitor = High Content Assay for Compounds that inhibit the Assembly of the Perinucleolar Compartment; PC3M PTB-GFP, PNC prevalence imaging, 16 h; hits give low values; actives 3.1% (n = 140,000); activity change (PNC), negative = inhibition, % at 10 µM;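 active means readout at or below -70, meaning at least 70% loss of cells showing the perinucleolar compartment, a nuclear body marking cancer cells; inconclusive means readout between -30 and a set limit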;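 further: plate controls were DMSO wells for no effect and camptothecin positive control wells for full effect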
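Compounds are pinned in duplicate onto adhered PC3M cells stably expressing GFP-tagged PTB and incubated 16 h at 37 C. Cells are then fixed, nuclei stained with Hoechst, and PNC-positive cells counted.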
ALOX12 inhib = qHTS Assay for Inhibitors of 12-hLO (12-human lipoxygenase); Polyunsaturated fatty acid lipoxygenase ALOX12 (Homo sapiens), P18054; purified 12-hLO, xylenol orange hydroperoxide absorbance; Potency, µM (highest dose often 57.1 µM), without a hit: at the top dose activity change, negative = inhibition, usual class: inhibitors; actives 0.12% (n = 150,000); further: potency means the concentration at half of the fitted maximal effect; on the % scale 0 is the no-effect control and ±100 the full control effect; nearly all actives have a fitted effect of over 55% in size
Target sequence (P18054 whole entry, looked up): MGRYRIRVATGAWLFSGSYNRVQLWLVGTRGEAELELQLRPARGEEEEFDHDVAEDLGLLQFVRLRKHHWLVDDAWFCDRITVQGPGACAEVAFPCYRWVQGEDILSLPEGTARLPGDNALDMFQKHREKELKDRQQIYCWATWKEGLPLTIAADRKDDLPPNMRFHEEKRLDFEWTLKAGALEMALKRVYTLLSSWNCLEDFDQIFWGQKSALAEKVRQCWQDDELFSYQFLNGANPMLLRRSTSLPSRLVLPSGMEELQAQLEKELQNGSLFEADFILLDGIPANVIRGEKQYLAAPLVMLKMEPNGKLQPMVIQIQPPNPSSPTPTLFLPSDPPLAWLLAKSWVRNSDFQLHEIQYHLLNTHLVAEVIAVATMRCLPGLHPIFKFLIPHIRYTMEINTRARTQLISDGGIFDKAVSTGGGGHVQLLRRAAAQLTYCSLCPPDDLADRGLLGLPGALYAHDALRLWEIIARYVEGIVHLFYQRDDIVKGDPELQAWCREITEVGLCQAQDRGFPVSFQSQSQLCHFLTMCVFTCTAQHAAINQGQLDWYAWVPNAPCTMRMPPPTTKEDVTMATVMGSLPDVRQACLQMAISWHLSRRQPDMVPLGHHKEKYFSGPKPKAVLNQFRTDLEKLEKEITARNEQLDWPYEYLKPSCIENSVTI
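Xylenol orange chromogenic assay: hydroperoxide from 12hLO oxidises Fe(II), giving red-shifted Fe(III)-XO absorbance. Conditions: 150 nM enzyme, 40 uM arachidonic acid, 25 mM Hepes pH 7.0, 0.01% Triton X-100, 30 min, room temperature.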
IMPase cell inh = qHTS Assay for Identifying the Cell-Membrane Permeable IMPase Inhibitors. Inositol monophosphatase 1 (Rattus norvegicus), P97697. CHO-M1 cells, IP1 accumulation, HTRF TR-FRET ratio. inhibition (IP1 accumulation), % at 46.1 µM. 120,000 tested, under 10 active. AID 901, 2007; active means well fitted curve in the direction sought with a large enough effect in the signal ratio, not every such curve was filed as active; inconclusive means small, poorly fitted or top-dose-only effect, or a change in a side signal; inactive means no such curve, though single readings can be large or run the other way; the % refers to the signal ratio;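 further: cells stimulated with carbachol in lithium chloride buffer; plate controls were DMSO basal wells for no effect and reference inhibitor wells for full effect; higher means more IMPase inhibition seen as more IP1 and lower FRET ratio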
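CHO-M1 cells (CHO stably expressing M1 receptor), compound up to 46 uM final, stimulated with carbachol (50 uM as added) in buffer with 50mM LiCl, pH 7.4, 30 min at 37C. Cytosolic IP1 read by TR-FRET; AC50 from Hill fits.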
HTT cytoprotect = qHTS Multiplex Assay to Identify Dual Action Probes in a Cell Model of Huntington: Cytoprotection (ATP); Potency, µM (series often up to 56.4 µM), for the others: cytoprotection (ATP increase), hits mostly activators; PC12 HTT-Q103 induced, cytoprotection, ATP luminescence, 40 h; actives 0.14% (n = 230,000); further: potency means the concentration at half of the fitted maximal effect; % of control where 0% means no effect; nearly all actives have a fitted effect of over 45% in size
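PC12 cells with ecdysone-inducible HTT exon 1 Q103-GFP, induced with 100 nM tebufenozide and co-treated with library compounds in a dose series (1536-well, 1500 cells/well). Cytoprotection read as ATP content by ATPlite luminescence.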
NPSR antagonist = qHTS Assay for Antagonists of the Neuropeptide S Receptor: cAMP Signal Transduction; Q6W5P4; CHO-NPSR cells, cAMP TR-FRET, antagonist mode; Potency, µM (doses to about 38.3 µM), without a hit: at the top dose activity change, negative = inhibition, actives largely listed as inhibitors; actives 1% (n = 220,000); AID 1461, 2008; further: potency means the concentration at half of the fitted maximal effect; on the % scale 0 is the no-effect control and ±100 the full control effect; nearly all actives have a fitted effect of over 50% in size
HTT aggregate = qHTS Multiplex Assay to Identify Dual Action Probes in a Cell Model of Huntington: Aggregate Formation (GFP) | AID 1688, 2009 | Potency, µM (highest dose often 46.1 µM), for inactives: top-dose activity change, negative = inhibition, most hits filed as inhibitors | PC12 HttQ103-GFP aggregates, Acumen cytometry, 40 h | actives 1.1% (n = 220,000); further: potency means the concentration at half of the fitted maximal effect; on the % scale 0 is the no-effect control and ±100 the full control effect; nearly all actives have a fitted effect of over 60% in size
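Multiplexed with ATP-based cell death, this channel scores GFP aggregates in PC12 cells expressing inducible HTTex1-Q103-GFP. Induction used 100 nM tebufenozide; compounds were tested in concentration series.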
* hit, by the source's call; ? = inconclusive; · = no result given; ! = not confirmed by another sample; [ ] = dose if it differs, or a comment. A selection: hits, their analogues and other compounds. The true share with any hit is near 3.3%. Unless noted, the call rests on the fitted dose curve; in most records, active means well fitted curve in the direction sought with a large enough effect; inconclusive means small, poorly fitted or top-dose-only effect, or another doubt; inactive means no such curve, though single readings can be large; an effect the other way counts as inactive or inconclusive.

SMILES	PNC inhibitor	ALOX12 inhib	IMPase cell inh	HTT cytoprotect	NPSR antagonist	HTT aggregate
CCCCCCCCCCCCCCCCOCC(CO)OC(C)=O (stereo not drawn)	·	-1%	·	-26%	·	·
c1ccc(-c2nc(-c3ccco3)cs2)nc1	-100*	-12%	-2	2%	-7%[46.1 µM]	-16%
C[Si](C)(C)O[Si](C)(C)C	·	·	·	9%	·	-5%
Cc1ccc(-c2noc(CCC(=O)NC3CCCc4ccccc43)n2)cc1 (stereo not drawn)	?	-2%	11	·	?	3.2µM*
CC(C)(C)n1nnnc1C(c1ccc(F)cc1)N(Cc1ccc(F)cc1)Cc1ccco1 (stereo not drawn)	31	2%	19	3%[10 µM]	?	?
Cn1c(=O)c2c(nc(NCc3ccco3)n2C)n(C)c1=O	-15	0%	-2	6%	-13%[46.1 µM]	-8%
CCOc1ccc(Nc2nc(Cc3nnc(SCC(=O)c4ccc(C)c(C)c4)o3)cs2)cc1	?	-5%	11	-16%	-26%[46.1 µM]	10µM*
CC(=O)c1c(C)[nH]c(C(=O)OCC(=O)Nc2ncc(Cl)c(C)c2Cl)c1C	-100*	-15%	-1	14%[10 µM]	-22%[46.1 µM]	-8%
Cc1ccc(-n2cc(CNC(C)c3cnn(C)c3C)c(-c3ccc(F)cc3)n2)cc1 (stereo not drawn)	·	·	·	-4%[10 µM]	18%	8%[9.22 µM]
COCC(=O)N1CCC[C@@]2(CCN(Cc3nccs3)C2)C1	·	2%	·	13%	·	·
CC(C)c1ccc(NC(=S)NN(c2ccccc2)c2ccccc2)cc1	-85*	?	·	31%[10 µM]	-30%	-16%
CCC(=O)C1=C(O)C(c2cccc(Oc3ccccc3)c2)CCC1=O (stereo not drawn)	·	·	·	-6%	-26%	10µM*
O=C(CSC1=NCCS1)Nc1ccnc2ccccc12	-3	-8%	8	26%	-3%[46.1 µM]	10µM*
CCN1CCN(CCCNc2ncnc3nc[nH]c23)CC1	?	0%	1	3%[10 µM]	-8%[46.1 µM]	3%
Cc1n[nH]c(C)c1SCC(=O)Nc1ccc(F)cc1	-100*	2%	-2	-25%[0.074 µM]	-4%[46.1 µM]	5%
COc1ccc(S(=O)(=O)Nc2cc(C)c(O)c(S(=O)(=O)c3ccccc3)c2)cc1	-102*	-5%	-5	-20%	-13%[46.1 µM]	-27%
CC(C)CCSc1nc(N)c(C#N)cc1C#N	?	-1%	11	-28%[10 µM]	-11%[46.1 µM]	22µM*
C#CCNc1nc(C)nc2c1nnn2Cc1ccccc1F	?	-2%	3	-3%[10 µM]	-5%[46.1 µM]	-26%[9.22 µM]
Cc1ccc(S(=O)(=O)N/N=C/c2ccc3nccnc3c2)cc1	·	·	·	3%[10 µM]	0%	3%[9.22 µM]
COc1ccccc1C(=O)NCC(=O)Nc1ccccc1	23	-1%	-15	-16%	-10%[46.1 µM]	0.35µM*
Cn1ccnc1/C(=N\NC(=O)c1ccccc1)c1cccc([N+](=O)[O-])c1	·	·	·	-7%	-11%	-8%
O=C1CN=C(Nc2ccccc2Cl)N1c1ccccc1	-3	-4%	-1	-83%[10 µM]	-7%[46.1 µM]	2.8µM*
CCOC(=O)c1cnc(Nc2nc3ccccc3o2)nc1CSC(=S)N(CC)CC	-6	-1%	6	-24%[1.9 µM]	0.5µM*	?
CCOCCCN(C(=O)Nc1ccc(CC)cc1)C1CCN(C(C)=O)CC1	?	-1%	7	-16%[0.074 µM]	-1%[46.1 µM]	9%
Cc1cccc(Nc2ncnc3ccc(Br)cc23)c1	·	·	·	-2%	-28%	-44%[9.22 µM]

Screening results as filed in PubChem.
